We go through 39 compounds from PubChem BioAssay (NCI).

About 79,000 compounds went through this panel and 15% of them were active in at least one assay; those are over-represented in the sample as a whole. A number with no mark means an inactive call. The source made the active and inactive calls. Cut-off read from the data, not from the text of the source: active = growth inhibition above about 70%; inactive = the rest.

A short description of assay [1]: NCI Yeast Anticancer Drug Screen. Data for the rad50 strain (AID 155).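 Note: 0% = growth of vehicle-only cultures of the same strain.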 The following applies: S. cerevisiae rad50 strain growth inhibition; at 50.0 µM; active compounds read high. The method in brief:
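Genetically altered yeast (DNA repair pathway); compound treatment; growth inhibition vs vehicle ctrl.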

Assay [2] is described as follows: NCI Yeast Anticancer Drug Screen. Data for the mec2-1 strain (AID 157). The following applies: S. cerevisiae mec2-1 strain, at 50.0 µM, active compounds read high. The method in brief:
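mec2-1 yeast strain, carrying an alteration in DNA damage repair or cell cycle control, was exposed to compounds; growth inhibition was measured relative to vehicle-treated controls.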

Assay [3] in a line: NCI Yeast Anticancer Drug Screen. Data for the sgs1 mgt1 strain (AID 161).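 Note: 0% = growth of cultures given vehicle only.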 The following applies: S. cerevisiae sgs1 mgt1 strain, at 50.0 µM, active compounds read high. The method in brief:
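Compounds are added to genetically altered yeast, and growth is compared with cultures given vehicle alone to give percent inhibition.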

The nature of assay [4]: NCI Yeast Anticancer Drug Screen. Data for the cln2 rad14 strain (AID 165).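 Note: 0% = growth equal to vehicle treated cultures.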 The following applies: S. cerevisiae cln2 rad14 strain, at 50.0 µM, active compounds read high. Summed up:
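Yeast carrying cln2 and rad14 alterations (cell cycle control and DNA damage repair) were exposed to compounds. Growth inhibition was measured against vehicle-treated controls.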

Assay [5] is described as follows: NCI Yeast Anticancer Drug Screen. Data for the bub3 strain (AID 167). The following applies: S. cerevisiae bub3 mutant strain, at 50.0 µM, active compounds read high. Summed up: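 Yeast carrying a defined mutation is treated with each compound, and growth is compared with that of vehicle-exposed cells to give inhibition.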
The nature of assay [6]: NCI Yeast Anticancer Drug Screen. Data for the mlh1 rad18 strain (AID 175). The following applies: S. cerevisiae mlh1 rad18 strain growth inhibition; at 50.0 µM; active compounds read high. Summed up:
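Growth inhibition of the yeast strain was measured after compound exposure and expressed relative to vehicle-treated controls. The strain carries defined defects in DNA damage repair.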

For the compound `O=C(O)C(c1ccccc1)C(F)(F)F` (centres undefined), the growth inhibition in assay [1] was -1.45%; in assay [2], 11.1%; in assay [3] it was 2.45%; in assay [4], -10.4%; in assay [5], -2.1%; in assay [6], 0.85%.

Consider `CC1(C)CC(OP(=O)(c2ccccc2)c2ccccc2)CC(C)(C)N1O`, for which the growth inhibition in assay [1] is 5.25%; in assay [2] it was 12.8%; in assay [3], -6.3%; in assay [4], 3.1%; in assay [5], 13.3%; in assay [6], 11.2%.

Consider `O=S(=O)(N/N=C/c1ccc(/C=N/NS(=O)(=O)c2ccccc2)cc1)c1ccccc1`, for which the growth inhibition was -6.9% in assay [1]; -15.8% in assay [2]; -21.3% in assay [3]; 12.6% in assay [4]; -7.95% in assay [5]; 0.15% in assay [6].

Take `COc1cc2cccc(NC(=O)c3cc(OC)c(OC)c(OC)c3Br)c2cc1OC`: the growth inhibition in assay [1] was 31.4%; in assay [2], 12.4%; in assay [3] it was 16.6%; in assay [4], 19.6%; in assay [5], 44.5%; in assay [6] it was 20.7%.

As for `CCC(=O)Oc1ccc(C(=O)O)cc1`, the growth inhibition in assay [1] was 6.2%; in assay [2], -10%; in assay [3] it was -12.1%; in assay [4], -39.5%; in assay [5], -26.5%; in assay [6], 1.45%.

As to `CNC(=O)C1CCC(=O)N1Cc1c[nH]c2ccccc12` (centres undefined), the growth inhibition was -4.6% in assay [1]; -8.65% in assay [2]; -1.75% in assay [3]; 2.25% in assay [4]; 8.75% in assay [5]; -5.45% in assay [6].

Turning to `O=S(=O)(O)SCC1=NCCN1`, the growth inhibition in assay [1] is 17.9%; in assay [2], -5.1%; in assay [3], -3.55%; in assay [4], -34.9%; in assay [5], 11.2%; in assay [6], 9.85%.

For `FS(F)(F)(F)(F)c1cccc(NC(=S)SCc2ccc3c(c2)OCO3)c1`, the growth inhibition was 97.6% (active) in assay [1]; 99% (active) in assay [2]; 98.8% (active) in assay [3]; 99.3% (active) in assay [4]; 98.8% (active) in assay [5]; 98.3% (active) in assay [6].

`CCCCOC(=O)NC(=O)c1cc2ccc(N(CC)CC)cc2oc1=O`: the growth inhibition in assay [1] was -10.5%; in assay [2], 3.5%; in assay [3], 8.7%; in assay [4], 3.4%; in assay [5], 5.4%; in assay [6] it was 4.2%.

Regarding `O=C(NCCO)C(=O)NCCO`, the growth inhibition in assay [1] is 5.25%; in assay [2], -13.3%; in assay [3], 5.7%; in assay [4] it was -9.35%; in assay [5] it was -2.55%; in assay [6], 17.6%.

In the case of `C=C1CCC2[C@@H](CCC3[C@]2(C)CCC[C@]3(C)C(=O)OC)[C@@H]1CC=O` (some centres undefined), the growth inhibition is 11.4% in assay [1]; 10.2% in assay [2]; 9.25% in assay [3]; 23.4% in assay [4]; 9.5% in assay [5]; 14.8% in assay [6].

For the compound `CC1=CC(=O)C(CCC#N)C(C)(C)C1` (centres undefined), the growth inhibition was -8.6% in assay [1]; -17.9% in assay [2]; -1.75% in assay [3]; -36.9% in assay [4]; 5.85% in assay [5]; -0.4% in assay [6].

On to `CS/C(=N\S(=O)(=O)c1cc(C)c(Cl)cc1Cl)NNc1cnc2ccccc2n1`, for which the growth inhibition in assay [1] is -12.1%; in assay [2] it was -23.4%; in assay [3] it was -7.1%; in assay [4], 11.9%; in assay [5], -17.2%; in assay [6], 1.7%.

`CN(C)C(=S)Oc1ccc([N+](C)(C)C)cc1`: the growth inhibition in assay [1] was -3.7%; in assay [2], 3.55%; in assay [3], 2.5%; in assay [4], -4.6%; in assay [5], 3.15%; in assay [6] it was -1%.

As for `Cc1cccc(C)c1NC(=S)N(CCC#N)Cc1ccccc1`, the growth inhibition in assay [1] was 6.8%; in assay [2], 1.45%; in assay [3], 1.9%; in assay [4], -4.55%; in assay [5], 12.3%; in assay [6], -11.1%.

`Cc1c(Cl)cccc1NC(=O)Sc1ccc(C(C)(C)C)cc1`: the growth inhibition was 21.1% in assay [1]; 11.4% in assay [2]; 12.5% in assay [3]; 19.1% in assay [4]; 11.4% in assay [5]; 15.5% in assay [6].

Regarding `CCCCCCN(CCCCCC)CC(O)c1c(Cl)ccc2ccccc12` (centres undefined), the growth inhibition was 99.1% (active) in assay [1]; 96.5% (active) in assay [2]; 99.3% (active) in assay [3]; 98.6% (active) in assay [4]; 96.4% (active) in assay [5]; 98.5% (active) in assay [6].

Take `CC1SC(=S)NC1=O` (centres undefined): the growth inhibition in assay [1] was -16%; in assay [2] it was -2.1%; in assay [3] it was -10.8%; in assay [4], -2%; in assay [5] it was -10.9%; in assay [6], -0.8%.

Consider `Nc1[nH]c(=S)[nH]c(=S)c1N`, for which the growth inhibition in assay [1] is -30.6%; in assay [2], -8.6%; in assay [3], -15.2%; in assay [4], -44.8%; in assay [5] it was -15.3%; in assay [6] it was -25.4%.

In the case of `Cc1ccc(C)c(NC(=O)C(=O)C(C(=O)c2ccc3ccccc3c2)C2OC(=O)c3ccccc32)c1` (centres undefined), the growth inhibition in assay [1] is 23.9%; in assay [2], 15.8%; in assay [3], 35.9%; in assay [4] it was 23.5%; in assay [5] it was 4.15%; in assay [6] it was 13.7%.

For the compound `Cc1ccc(S(=O)(=O)NC(Cc2ccccc2)C(=O)NCc2cccnc2)cc1` (centres undefined), the growth inhibition is 23.6% in assay [1]; -8.4% in assay [2]; 5.2% in assay [3]; 4.45% in assay [4]; -4.1% in assay [5]; 4.65% in assay [6].

`CC(C)C(O)C(=O)C(O)C(C)C` (centres undefined): the growth inhibition in assay [1] is -13.4%; in assay [2], -8.2%; in assay [3], 4.5%; in assay [4], 15.7%; in assay [5], 3.4%; in assay [6], -10.9%.

As for `CCOC(=O)CCCC(NC(=O)c1ccc(N2CCN(c3c(N)nc(N)nc3NC)CC2)cc1)C(=O)OCC` (centres undefined), the growth inhibition in assay [1] was 9.95%; in assay [2], 5.75%; in assay [3], -0.4%; in assay [4], 6.55%; in assay [5], -3.95%; in assay [6], -2.3%.

Turning to `CCc1cccc(Nc2ccccc2C(=O)O)c1`, the growth inhibition in assay [1] is 42%; in assay [2], 25.2%; in assay [3], 29.8%; in assay [4], -26.6%; in assay [5], -2.05%; in assay [6], -2.2%.

Consider `CCCCCCC(=O)c1ccc2ccccc2c1O`, for which the growth inhibition is 1.6% in assay [1]; -14.8% in assay [2]; 0.55% in assay [3]; -23.9% in assay [4]; 8.8% in assay [5]; -2.55% in assay [6].

As for `CCCCNC(=O)C(CCCC)C(CCC)(CCC)CCCC` (centres undefined), the growth inhibition in assay [1] was -21.4%; in assay [2], -13%; in assay [3] it was -16.5%; in assay [4] it was -35.8%; in assay [5], 55.3%; in assay [6] it was 3.55%.

Consider `COC1/C=C/OC2(C)Oc3c(C)c(O)c4c(O)c(c(/C=N/N5CCN(Cc6cccc(C(F)(F)F)c6)CC5)c(O)c4c3C2=O)NC(=O)C(C)=C/C=C/C(C)C(O)C(C)C(O)C(C)C(OC(C)=O)C1C` (centres undefined), for which the growth inhibition is 11.7% in assay [1]; 30.7% in assay [2]; 35.3% in assay [3]; 27.2% in assay [4]; 11.8% in assay [5]; 43.1% in assay [6].

`CC(C)(C(=Nc1ccc([N+](=O)[O-])cc1)N1CCOCC1)c1ccccc1`: the growth inhibition in assay [1] was 9%; in assay [2], 6.7%; in assay [3] it was 5.05%; in assay [4] it was 34.6%; in assay [5] it was 32.1%; in assay [6], 22.6%.

With `Cc1cn(C2CCN(CC3COC(C)(C)O3)O2)c(=O)[nH]c1=O` (centres undefined), the growth inhibition was -13.5% in assay [1]; -11.9% in assay [2]; -26.3% in assay [3]; -24.9% in assay [4]; -5.35% in assay [5]; -19.6% in assay [6].

With `CCCCCCCCCCCl`, the growth inhibition in assay [1] is 13.2%; in assay [2], 5.85%; in assay [3], 28.5%; in assay [4], 21.8%; in assay [5], 17.6%; in assay [6], 25%.

Consider `[O-]/[N+](=C\c1ccccc1)[C@H](COCc1ccccc1)c1ccccc1`, for which the growth inhibition in assay [1] was -21.8%; in assay [2] it was -17.1%; in assay [3] it was -23.8%; in assay [4] it was -13.5%; in assay [5], -2.75%; in assay [6], -5.5%.

On to `Clc1ccc(CSc2cnnc(SCc3ccc(Cl)c(Cl)c3)c2SCc2ccc(Cl)c(Cl)c2)cc1Cl`, for which the growth inhibition in assay [1] is 1.2%; in assay [2] it was 5.15%; in assay [3], 3.9%; in assay [4], -5.9%; in assay [5], -0.8%; in assay [6], 17.1%.

As for `COC(OC)c1cccnc1C`, the growth inhibition was -25.6% in assay [1]; 16.8% in assay [2]; -25.1% in assay [3]; 6.65% in assay [4]; -23.5% in assay [5]; 7.7% in assay [6].

With `Cc1cc(C)[n+](C)c(/C=C\c2ccccc2Cl)n1`, the growth inhibition is 5.2% in assay [1]; -1.7% in assay [2]; 10.6% in assay [3]; 15.2% in assay [4]; -2.5% in assay [5]; 22.1% in assay [6].

For `CN1C(=O)n2c(nc3ccccc32)C(N2CCOCC2)(N2CCOCC2)C1=O`, the growth inhibition in assay [1] is 44%; in assay [2] it was 56.4%; in assay [3], 62.9%; in assay [4] it was 29.9%; in assay [5], 31.4%; in assay [6] it was 45.8%.

In the case of `CCN1C(=O)C(N=[N+]=[N-])(c2ccccc2)C(=O)c2ccccc21` (centres undefined), the growth inhibition in assay [1] was 10.5%; in assay [2], -8.5%; in assay [3], -16.7%; in assay [4] it was 6.6%; in assay [5] it was 2.45%; in assay [6] it was 0.65%.

`CCOC(=O)CC(=O)C(=O)OCC`: the growth inhibition was 2.05% in assay [1]; -4.75% in assay [2]; -4.8% in assay [3]; -25.6% in assay [4]; -18% in assay [5]; -27.2% in assay [6].

As for `O=C([O-])C(=O)[N-]CCC[N-]C(=O)C(=O)[N-]CCC[N-]C(=O)C(=O)[O-].[Cu+2].[Cu+2].[Na+]`, the growth inhibition in assay [1] was -8.45%; in assay [2], -13.6%; in assay [3], 4.35%; in assay [4], -21.8%; in assay [5], -7.7%; in assay [6], 8.9%.

Take `CCC1=C(O)C(=O)C(C)(C)C1=O`: the growth inhibition in assay [1] is -5.85%; in assay [2] it was -5.2%; in assay [3], -3.15%; in assay [4], -2.7%; in assay [5], 15.9%; in assay [6], 9.45%.
